Measurements published in PubChem BioAssay (NCATS).
Results filed as inconclusive are left out. The source made the active and inactive calls. The call rests on the fitted dose curve; in most records, active means well fitted curve in the direction sought with a large enough effect; inconclusive means small, poorly fitted or top-dose-only effect, or another doubt; inactive means no such curve, though single readings can be large; an effect the other way counts as inactive or inconclusive.

How the values were obtained:
NIH3T3 = assay: qHTS assay to identify novel small-molecules to repurpose for Merkel cell carcinoma treatment (AID 1296009); settings: MCC and control cell lines, CellTiter-Glo viability, 72 h; at 44.8 µM (top of the series) unless noted; further: nearly all actives have a fitted effect of over 60% in size
Outline: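 Dose-response viability screen; 72 hr exposure at 37 degree celsius; CellTiter-Glo added, 10 min room temperature, luminescence read; RLUs scaled between no-cell and DMSO wells.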

C33A = assay: Primary qHTS to identify gynecologic anti-cancer compounds using libraries of approved drugs and bioactive compounds (AID 1345084); settings: Gynecologic cancer cell panel viability, ATPlite luminescence, 48 h; series mostly up to 57.5 µM; further: on the % scale 0 is the no-effect control and ±100 the full control effect; nearly all actives have a fitted effect of over 55% in size
Outline: (§1)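 Five-concentration response, 48 h; readout is ATP-driven luciferase luminescence.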

CAOV3 = assay: as above; settings: Gynecologic cancer cell panel viability, ATPlite luminescence, 48 h; series mostly up to 57.5 µM
Outline: as §1

CASKI = assay: as above; settings: Gynecologic cancer cell panel viability, ATPlite luminescence, 48 h; series mostly up to 57.5 µM
Outline: as §1

Es-2 = assay: as above; settings: Gynecologic cancer cell panel viability, ATPlite luminescence, 48 h; series mostly up to 57.5 µM
Outline: as §1

HeLa = assay: as above; settings: Gynecologic cancer cell panel viability, ATPlite luminescence, 48 h; series mostly up to 57.5 µM
Outline: as §1

Hek293T = assay: as above; settings: Gynecologic cancer cell panel viability, ATPlite luminescence, 48 h, control line for the selectivity index; series mostly up to 57.5 µM
Outline: as §1

JEG-3 = assay: as above; settings: Gynecologic cancer cell panel viability, ATPlite luminescence, 48 h; series mostly up to 57.5 µM
Outline: as §1

COC(=O)C1=CO[C@@H](O[C@@H]2O[C@H](CO)[C@@H](O)[C@H](O)[C@H]2O)[C@@H]2[C@@H](C)[C@@H](OC(=O)/C=C/c3ccccc3)[C@@H](O)[C@H]12
inactive: outcome (NIH3T3) inactive [at 17.4 µM] | Potency (C33A) | Potency (CAOV3) | outcome (CASKI) | Potency (Es-2) | Potency (HeLa) | Potency (Hek293T) | Potency (JEG-3)

CC1=C[C@H](O)[C@H]2C(C)(C)CCC[C@]2(C)[C@@]1(O)CO
inactive: outcome (NIH3T3) | Potency (C33A) | Potency (CAOV3) | outcome (CASKI) | Potency (Es-2) | Potency (HeLa) | Potency (Hek293T) | Potency (JEG-3)

Cc1cc(CO)c(O)c(C(=O)CC2CC(=O)NC(=O)C2)c1
inactive: outcome (NIH3T3) | Potency (C33A) | Potency (CAOV3) | outcome (CASKI) | Potency (Es-2) | Potency (HeLa) | Potency (Hek293T) | Potency (JEG-3)

CC1(C)[C@@H]2CC=C(CO[C@@H]3O[C@H](CO[C@@H]4OC[C@H](O)[C@H](O)[C@H]4O)[C@@H](O)[C@H](O)[C@H]3O)[C@H]1C2
inactive: outcome (NIH3T3) inactive [at 17.4 µM] | Potency (C33A) | Potency (CAOV3) | outcome (CASKI) | Potency (Es-2) | Potency (HeLa) | Potency (Hek293T) | Potency (JEG-3)

CC[C@@H](Nc1c(Nc2cccc(C(=O)N(C)C)c2O)c(=O)c1=O)c1ccc(C)o1
inactive: outcome (NIH3T3) | Potency (C33A) | Potency (CAOV3) | outcome (CASKI) | Potency (Es-2) | Potency (HeLa) | Potency (Hek293T) | Potency (JEG-3)

COc1cn(-c2ccc(-n3cccn3)cc2F)nc(-c2ccnn2-c2ccccc2)c1=O
inactive: outcome (NIH3T3) | Potency (C33A) | Potency (CAOV3) | outcome (CASKI) | Potency (Es-2) | Potency (HeLa) | Potency (Hek293T) | Potency (JEG-3)

CC1=CCC2C(C)(C)CCCC2(C)C1CC12OC1C(O)C(CO)=CC2O (stereo unspecified)
inactive: outcome (NIH3T3) | Potency (C33A) | Potency (CAOV3) | outcome (CASKI) | Potency (Es-2) | Potency (HeLa) | Potency (Hek293T) | Potency (JEG-3)

CC(=O)OCC1OC(O[C@H]2CC[C@]34C[C@]35CC(O)[C@]3(C)[C@@H]([C@H](C)CC/C=C(\C)C(=O)O)C(O)C[C@@]3(C)C5CC[C@H]4C2(C)C)C(O)C(O)C1OC1OCC(O)C(O)C1O (stereo partly specified)
inactive: outcome (NIH3T3) inactive [at 9.27 µM] | activity change, negative = cytotoxicity (C33A) -4.66% [at 11.6 µM] | activity change, negative = cytotoxicity (CAOV3) -5.98% [at 11.6 µM] | activity change, negative = cytotoxicity (CASKI) -12.9% [at 11.6 µM] | activity change, negative = cytotoxicity (Es-2) -0.425% [at 11.6 µM] | activity change, negative = cytotoxicity (HeLa) 6.1% [at 11.6 µM] | activity change, negative = cytotoxicity (Hek293T) -4.45% [at 11.6 µM] | activity change, negative = cytotoxicity (JEG-3) -9.54% [at 11.6 µM]

C=CC(C)(O)CC/C=C(\C)C(=O)O[C@@H]1[C@@H](O)[C@H](OC(C)(C=C)CC/C=C(\C)C(=O)O)O[C@H](CO)[C@H]1OC(=O)/C(C)=C/CCC(C)(O)C=C (stereo partly specified)
inactive: outcome (NIH3T3) inactive [at 17.4 µM] | Potency (C33A) | Potency (CAOV3) | outcome (CASKI) | Potency (Es-2) | Potency (HeLa) | Potency (Hek293T) | Potency (JEG-3)

C[C@H]1/C=C/C=C/C=C/C=C/C=C/[C@@H](O)[C@H](C(=O)O)[C@H](O)C[C@H](O)CCC[C@H](O)C[C@H](O)C[C@H](O)[C@@H](C)C(=O)O[C@@H]1C
inactive: outcome (NIH3T3) inactive [at 17.4 µM] | Potency (C33A) | Potency (CAOV3) | outcome (CASKI) | Potency (Es-2) | Potency (HeLa) | Potency (Hek293T) | Potency (JEG-3)

C=C1CC[C@@]2(OC1)O[C@H]1CC3C4CC=C5C[C@@H](O[C@@H]6O[C@@H](C)[C@H](O)[C@@H](O)[C@H]6O)C[C@@H](O[C@@H]6O[C@H](C)[C@H](O)[C@H](O)[C@H]6O[C@@H]6O[C@@H](C)[C@H](O)[C@@H](O)[C@H]6O)[C@]5(C)C4CC[C@]3(C)[C@H]1[C@@H]2C (stereo partly specified)
inactive: outcome (NIH3T3) inactive [at 9.27 µM] | activity change, negative = cytotoxicity (C33A) 1.56% [at 11.6 µM] | activity change, negative = cytotoxicity (CAOV3) 10.5% [at 11.6 µM] | activity change, negative = cytotoxicity (CASKI) -15.2% [at 11.6 µM] | activity change, negative = cytotoxicity (Es-2) 20.8% [at 11.6 µM] | activity change, negative = cytotoxicity (HeLa) 18.7% [at 11.6 µM] | activity change, negative = cytotoxicity (Hek293T) 5.62% [at 11.6 µM] | activity change, negative = cytotoxicity (JEG-3) -4.67% [at 11.6 µM]

CC1(C)CC[C@]2(C(=O)O)CC[C@]3(C)C(=CCC4[C@@]5(C)CC[C@H](O[C@@H]6O[C@H](C(=O)O)[C@@H](O)[C@H](O)[C@H]6O)C(C)(C)C5CC[C@]43C)C2C1 (stereo partly specified)
inactive: outcome (NIH3T3) inactive [at 17.4 µM] | Potency (C33A) | Potency (CAOV3) | outcome (CASKI) | Potency (Es-2) | Potency (HeLa) | Potency (Hek293T) | Potency (JEG-3)

CC[C@H]1OC(=O)[C@H](C)[C@@H](O[C@H]2C[C@@](C)(OC)[C@@H](O)[C@H](C)O2)C(C)[C@@H](O[C@@H]2O[C@H](C)C[C@H](N(C)C)[C@H]2O)[C@](C)(O)C[C@@H](C)CN(C)[C@H](C)[C@@H](O)[C@]1(C)O (stereo partly specified)
inactive: outcome (NIH3T3) | Potency (C33A) | Potency (CAOV3) | outcome (CASKI) | Potency (Es-2) | Potency (HeLa) | Potency (Hek293T) | Potency (JEG-3)

CC1OC(OC2C(OC3C(O[C@H]4CC[C@@]5(C)C(CC[C@]6(C)C5CC=C5C7CC(C)(C)CC(O)[C@]7(C)CC[C@]56C)C4(C)C)OC(C(=O)O)C(O)C3O)OCC(O)C2O)C(O)C(O)C1O (stereo partly specified)
inactive: outcome (NIH3T3) inactive [at 9.27 µM] | activity change, negative = cytotoxicity (C33A) 14% [at 11.6 µM] | activity change, negative = cytotoxicity (CAOV3) 4.78% [at 11.6 µM] | activity change, negative = cytotoxicity (CASKI) -6.68% [at 11.6 µM] | activity change, negative = cytotoxicity (Es-2) 1.85% [at 11.6 µM] | activity change, negative = cytotoxicity (HeLa) 7.99% [at 11.6 µM] | activity change, negative = cytotoxicity (Hek293T) -2.65% [at 11.6 µM] | activity change, negative = cytotoxicity (JEG-3) 6.46% [at 11.6 µM]

CC(C)(CC(=O)N1CCCC1)NCC(=O)N1C[C@@H](F)C[C@H]1C#N
inactive: outcome (NIH3T3) | Potency (C33A) | Potency (CAOV3) | outcome (CASKI) | Potency (Es-2) | Potency (HeLa) | Potency (Hek293T) | Potency (JEG-3)

CC1=CC23[C@H](C=C(C(=O)O)[C@@H]2COC(=O)[C@]3(O)CO)[C@@H]1C (stereo partly specified)
inactive: outcome (NIH3T3) | Potency (C33A) | Potency (CAOV3) | outcome (CASKI) | Potency (Es-2) | Potency (HeLa) | Potency (Hek293T) | Potency (JEG-3)

CO[C@@H]1[C@]2(O)C(=O)N3/C=C\C(C)(C)c4[nH]c5ccccc5c4/C=C\3C(=O)N2[C@]23[C@H](CO)C(C)(C)N2c2ccccc2[C@]13O
inactive: outcome (NIH3T3) inactive [at 17.4 µM] | Potency (C33A) | Potency (CAOV3) | outcome (CASKI) | Potency (Es-2) | Potency (HeLa) | Potency (Hek293T) | Potency (JEG-3)
